34 molecules from PubChem BioAssay (EPA / NIEHS) can be followed below.

Usually AC50 stands for the concentration at which the activity in the assay is half-maximal.

The structures appear in SMILES notation. Calls of active or inactive are those of the source. The calls were made as follows: active = hit-call score of the fitted dose curve at least 0.9, where 1 is the maximum; inactive = score below 0.9.

Test system in the first test: not listed separately
Description: ATG_ERE_CIS: Attagene CIS-FACTORIAL HepG2 Assay for Estrogen Response Element (ERE) (AID 2282940). Conditions: HepG2 ERE cis-reporter, Attagene RNA transcript; actives raise or lower the signal. The method, boiled down: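 HepG2 cells transiently transfected with cis-promoter-driven multiplexed reporter transcription units report endogenous TF activity. After 24 h compound exposure, reporter mRNA is quantified by RT-PCR with capillary electrophoresis fluorescence; bidirectional fitting versus DMSO baseline.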
Turning to `CC/C=C\CCOC(C)OCC` (configuration not stated), the outcome was inactive.

Take `CCCCCCCCCCCCCCCCCC(=O)OCCCCCCCCCCCCCC(C)C`: the AC50 is 28.7 µM (active).

With `CC(=N[Si](C)(C)C)O[Si](C)(C)C`, the result was inactive.

For the molecule `c1ccc(Cc2ccccc2)cc1`, the concentration at half-maximal activity (AC50) is 100 µM (active).

Regarding `Cc1cc(N)n(-c2ccccc2)n1`, the molecule was called inactive.

Consider `c1ccc(OCCOc2ccccc2)cc1`, for which the result was inactive.

For `OCCCO`, the result was inactive.

As to `CCCCCC#CC(=O)OC`, the molecule was called inactive.

For the molecule `O=[N+]([O-])c1cc(N(CCO)CCO)ccc1NCCO`, the outcome was inactive.

As to `C=C(C)C(=O)OCCC[Si](OC)(OC)OC`, the call was inactive.

For `c1ccc2scnc2c1`, the molecule was classed as inactive.

With `CC12CCC(C1)C(C)(C)C2O` (configuration not stated), the call was inactive.

In the case of `COc1ccc(OC)cc1`, the outcome was inactive.

Turning to `CCCCCCOC(C)=O`, the molecule was called inactive.

`CC(CO)c1ccccc1` (configuration not stated): the molecule was classed as inactive.

For the molecule `CCCCCCCCCCCCOC(C)=O`, the result was inactive.

Consider `CCCCC(CC)COCCO` (configuration not stated), for which the result was inactive.

With `CC(C)CCOC(=O)CC(C)C`, the result was inactive.

On to `CCOC(=O)CCCCCCCCC(=O)OCC`, for which the outcome was inactive.

Regarding `CCCCCC(=O)O[C@]1(C(C)=O)CC[C@H]2[C@@H]3CCC4=CC(=O)CC[C@]4(C)[C@H]3CC[C@@]21C`, the call was inactive.

In the case of `CN(C)c1ccc(C=O)cc1`, the call was inactive.

Take `CCOCC(C)O` (configuration not stated): the molecule was classed as inactive.

As to `COc1cc(OC)c2ccc(=O)oc2c1`, the result was inactive.

For `[Cl][Dy]([Cl])[Cl]`, the outcome was inactive.

In the case of `O=C(O)CS`, the molecule was called inactive.

Turning to `CCC(CC)CO`, the molecule was called inactive.

On to `CCCCCc1cccc(=O)o1`, for which the molecule was called inactive.

`Cc1ccccc1S`: the AC50 is 20.5 µM (active).

`CCc1cccc(O)c1`: the outcome was inactive.

On to `CCC(C)(CCCC(C)C)OC(C)=O` (configuration not stated), for which the call was inactive.

On to `CCC=C(C)C=O`, for which the concentration at half-maximal activity (AC50) is 27.4 µM (active).

With `NC(=O)c1c(Cl)cccc1Cl`, the result was inactive.

`CC(O)CNCC(C)O` (configuration not stated): the molecule was classed as inactive.

Consider `CC(C)Cc1ccc(C(C)C(=O)O)cc1` (configuration not stated), for which the concentration at half-maximal activity (AC50) was 10.6 µM (active).

Test system in the next test: not listed separately
Description: ATG_Ets_CIS: Attagene CIS-FACTORIAL HepG2 Assay for human Erythroblast Transformation Specific (ETS) (AID 2282941). Conditions: HepG2 ETS cis-reporter transcription, actives raise or lower the signal. An outline of the steps: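 Human HepG2 hepatoma cells were transiently transfected with promoter-driven reporter constructs and treated for 24 hours. Reporter transcripts were quantified by RT-PCR with fluorescent primer extension; bidirectional curve fitting used DMSO as reference.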
For `CC/C=C\CCOC(C)OCC` (configuration not stated), the molecule was called inactive.

With `CCCCCCCCCCCCCCCCCC(=O)OCCCCCCCCCCCCCC(C)C`, the outcome was inactive.

Turning to `CC(=N[Si](C)(C)C)O[Si](C)(C)C`, the call was inactive.

As to `c1ccc(Cc2ccccc2)cc1`, the result was inactive.

Consider `Cc1cc(N)n(-c2ccccc2)n1`, for which the molecule was called inactive.

As to `c1ccc(OCCOc2ccccc2)cc1`, the molecule was called inactive.

Consider `OCCCO`, for which the call was inactive.

For the molecule `CCCCCC#CC(=O)OC`, the outcome was inactive.

For `O=[N+]([O-])c1cc(N(CCO)CCO)ccc1NCCO`, the result was inactive.

Regarding `C=C(C)C(=O)OCCC[Si](OC)(OC)OC`, the result was inactive.

As to `c1ccc2scnc2c1`, the outcome was inactive.

For the molecule `CC12CCC(C1)C(C)(C)C2O` (configuration not stated), the call was inactive.

As for `COc1ccc(OC)cc1`, the molecule was classed as inactive.

`CCCCCCOC(C)=O`: the outcome was inactive.

For `CC(CO)c1ccccc1` (configuration not stated), the outcome was inactive.

Turning to `CCCCCCCCCCCCOC(C)=O`, the molecule was classed as inactive.

As to `CCCCC(CC)COCCO` (configuration not stated), the result was inactive.

As to `CC(C)CCOC(=O)CC(C)C`, the outcome was inactive.

As to `CCOC(=O)CCCCCCCCC(=O)OCC`, the molecule was called inactive.

With `CCCCCC(=O)O[C@]1(C(C)=O)CC[C@H]2[C@@H]3CCC4=CC(=O)CC[C@]4(C)[C@H]3CC[C@@]21C`, the call was inactive.

In the case of `CN(C)c1ccc(C=O)cc1`, the molecule was classed as inactive.

For the molecule `CCOCC(C)O` (configuration not stated), the result was inactive.

As for `COc1cc(OC)c2ccc(=O)oc2c1`, the molecule was called inactive.

For `[Cl][Dy]([Cl])[Cl]`, the molecule was called inactive.

Turning to `O=C(O)CS`, the result was inactive.

As for `CCC(CC)CO`, the result was inactive.

For `CCCCCc1cccc(=O)o1`, the result was inactive.

`Cc1ccccc1S`: the molecule was called inactive.

Regarding `CCc1cccc(O)c1`, the molecule was classed as inactive.

Regarding `CCC(C)(CCCC(C)C)OC(C)=O` (configuration not stated), the molecule was classed as inactive.

For `CCC=C(C)C=O`, the outcome was inactive.

For the molecule `NC(=O)c1c(Cl)cccc1Cl`, the result was inactive.

Regarding `CC(O)CNCC(C)O` (configuration not stated), the outcome was inactive.

`CC(C)Cc1ccc(C(C)C(=O)O)cc1` (configuration not stated): the outcome was inactive.

In the next test the target is Hepatocyte nuclear factor 3-beta (Homo sapiens) (UniProt Q9Y261). Description: ATG_FoxA2_CIS: Attagene CIS-FACTORIAL HepG2 Assay for human Forkhead box A2 (FOXA2) (AID 2282942). Conditions: HepG2 cis-reporter transcription factor activity, 24 h; actives raise or lower the signal. An outline of the steps: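 Cells: HepG2, transient multiplex reporter transfection. Exposure 24 h. Detection: reporter-specific RT-PCR, fluorescent labelling, restriction digest, capillary electrophoresis. Analysis: bidirectional curve fit, DMSO as negative control.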
Hepatocyte nuclear factor 3-beta (Homo sapiens), sequence (Q9Y261 whole entry, looked up): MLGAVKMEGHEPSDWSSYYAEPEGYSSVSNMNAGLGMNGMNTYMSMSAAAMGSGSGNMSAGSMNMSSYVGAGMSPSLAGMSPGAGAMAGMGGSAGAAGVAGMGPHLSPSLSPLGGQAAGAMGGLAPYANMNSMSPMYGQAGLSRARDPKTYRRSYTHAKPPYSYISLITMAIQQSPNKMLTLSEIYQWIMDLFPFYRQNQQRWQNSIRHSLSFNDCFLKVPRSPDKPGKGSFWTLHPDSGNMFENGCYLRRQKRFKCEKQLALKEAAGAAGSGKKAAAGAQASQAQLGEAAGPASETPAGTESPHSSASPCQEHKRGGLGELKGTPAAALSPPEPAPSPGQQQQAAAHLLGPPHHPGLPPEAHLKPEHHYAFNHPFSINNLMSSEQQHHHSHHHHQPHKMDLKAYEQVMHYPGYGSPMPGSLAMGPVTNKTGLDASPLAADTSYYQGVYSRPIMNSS
Regarding `CC/C=C\CCOC(C)OCC` (configuration not stated), the outcome was inactive.

For the molecule `CCCCCCCCCCCCCCCCCC(=O)OCCCCCCCCCCCCCC(C)C`, the outcome was inactive.

Regarding `CC(=N[Si](C)(C)C)O[Si](C)(C)C`, the molecule was classed as inactive.

As to `c1ccc(Cc2ccccc2)cc1`, the molecule was called inactive.

Turning to `Cc1cc(N)n(-c2ccccc2)n1`, the molecule was classed as inactive.

As to `c1ccc(OCCOc2ccccc2)cc1`, the call was inactive.

In the case of `OCCCO`, the molecule was called inactive.

Regarding `CCCCCC#CC(=O)OC`, the call was inactive.

As to `O=[N+]([O-])c1cc(N(CCO)CCO)ccc1NCCO`, the result was inactive.

On to `C=C(C)C(=O)OCCC[Si](OC)(OC)OC`, for which the molecule was called inactive.

With `c1ccc2scnc2c1`, the call was inactive.

Regarding `CC12CCC(C1)C(C)(C)C2O` (configuration not stated), the outcome was inactive.

In the case of `COc1ccc(OC)cc1`, the molecule was classed as inactive.

`CCCCCCOC(C)=O`: the outcome was inactive.

For `CC(CO)c1ccccc1` (configuration not stated), the outcome was inactive.

Turning to `CCCCCCCCCCCCOC(C)=O`, the molecule was classed as inactive.

For the molecule `CCCCC(CC)COCCO` (configuration not stated), the outcome was inactive.

Take `CC(C)CCOC(=O)CC(C)C`: the molecule was called inactive.

Turning to `CCOC(=O)CCCCCCCCC(=O)OCC`, the molecule was classed as inactive.

Turning to `CCCCCC(=O)O[C@]1(C(C)=O)CC[C@H]2[C@@H]3CCC4=CC(=O)CC[C@]4(C)[C@H]3CC[C@@]21C`, the result was inactive.

Regarding `CN(C)c1ccc(C=O)cc1`, the molecule was classed as inactive.

With `CCOCC(C)O` (configuration not stated), the outcome was inactive.

As for `COc1cc(OC)c2ccc(=O)oc2c1`, the call was inactive.

`[Cl][Dy]([Cl])[Cl]`: the outcome was inactive.

On to `O=C(O)CS`, for which the call was inactive.

`CCC(CC)CO`: the molecule was called inactive.

With `CCCCCc1cccc(=O)o1`, the outcome was inactive.

On to `Cc1ccccc1S`, for which the outcome was inactive.

Consider `CCc1cccc(O)c1`, for which the molecule was called inactive.

`CCC(C)(CCCC(C)C)OC(C)=O` (configuration not stated): the molecule was classed as inactive.

Consider `CCC=C(C)C=O`, for which the molecule was called inactive.

For `NC(=O)c1c(Cl)cccc1Cl`, the molecule was called inactive.

In the case of `CC(O)CNCC(C)O` (configuration not stated), the molecule was called inactive.

On to `CC(C)Cc1ccc(C(C)C(=O)O)cc1` (configuration not stated), for which the molecule was classed as inactive.
